Most compounds without a hit are left out; they make up all but 12% or so of the library.
Sfp PPTase inh: blocks B. subtilis Sfp PPTase activity; Potency, µM, without a hit: largest response in the series, negative = inhibition, hits mostly inhibitors; actives 3.5% (n = 310,000); Biochemical Sfp PPTase activity, qHTS; Q9F4F7;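 also: the enzyme is Sfp with the accession as filed and its product quenches rhodamine fluorescence; 0% = enzyme reaction without inhibitor and -100% = no enzyme wells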
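With Hepes-Na pH 7.6 buffer containing 10 mM MgCl2, Sfp (15 nM) modified BHQ-2-YbbR (12.5 uM) using rhodamine-CoA (5 uM). Two reads 30 minutes apart at 525/598 nm yielded each well's rate.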
L3MBTL1 inh: inhibitors of human L3MBTL1. AID 485360. AlphaScreen L3MBTL1–H3K9me1 peptide binding. actives 0.66% (n = 230,000). Q9Y468. Potency, µM (highest dose often 57.1 µM), inactives show at the highest dose activity, negative = inhibition, hits mostly inhibitors; also: % is scaled to controls: 0 for no effect and ±100 for the full control effect; nearly all actives have a fitted effect of over 60% in size
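First, the protein-peptide complex forms for 30 min at room temperature (L3MBTL1 50 nM, biotinylated H3K9me1 peptide 75 nM). Next, compounds are pin-transferred and incubated 30 min. Finally, AlphaScreen beads are added and read after 30 min.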
BAZ2B block: inhibitors of human BAZ2B bromodomain | Q9UIF8 | AlphaScreen BAZ2B-H3K14Ac peptide displacement | Potency, µM (top dose mostly 114 µM), for the others: at the top dose activity change, negative = inhibition, hits mostly inhibitors | actives 4.4% (n = 360,000) | AID 504333; also: % is scaled to controls: 0 for no effect and ±100 for the full control effect; nearly all actives have a fitted effect of over 60% in size
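AlphaScreen displacement: compounds (up to 110uM) incubated 30 min at room temperature with a preformed 50 nM BAZ2B/50 nM biotinylated H3K14Ac peptide complex in PBS pH 7.4 with Tween-20. Donor and acceptor beads at 10 ug/mL final added, 20 min light-protected before reading.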
G9a block: blocks human histone lysine methyltransferase G9a. G9a H3K9 monomethylation, AlphaScreen, 2 h. Potency, µM (highest dose often 102 µM), without a hit: at the top dose activity, negative = inhibition, actives largely listed as inhibitors. actives 8.8% (n = 350,000); also: % is scaled to controls: 0 for no effect and ±100 for the full control effect; nearly all actives have a fitted effect of over 75% in size
Target sequence (Q96KQ7 913-1193 limits assumed): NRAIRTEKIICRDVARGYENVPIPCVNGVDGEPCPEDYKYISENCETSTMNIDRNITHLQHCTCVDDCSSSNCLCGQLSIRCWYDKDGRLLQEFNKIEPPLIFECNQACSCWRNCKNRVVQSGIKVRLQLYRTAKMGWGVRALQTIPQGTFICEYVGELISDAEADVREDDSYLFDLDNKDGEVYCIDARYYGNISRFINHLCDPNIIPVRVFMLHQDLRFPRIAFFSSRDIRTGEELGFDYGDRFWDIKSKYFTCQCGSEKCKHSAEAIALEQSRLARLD
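Using a bead-based AlphaScreen, monomethylated H3K9 product from 2 h room-temperature reactions (G9a 20 nM, peptide 500 nM, SAM 20 uM) was detected with 0.5 ug/mL rabbit anti-H3K9me1 antibody.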
JMJD2A Tudor inh: blocks the human JMJD2A Tudor domain; Potency, µM (series often up to 114 µM), for inactives: at the top dose activity change, negative = inhibition, hits mostly inhibitors; AlphaScreen JMJD2A-Tudor / H3K4me3 peptide binding; actives 4.4% (n = 390,000); O75164; also: % is scaled to controls: 0 for no effect and ±100 for the full control effect; nearly all actives have a fitted effect of over 50% in size
HP1b chromo inh: inhibitors of HP1-beta chromodomain binding to methylated histone tails | P83916 | AlphaScreen HP1-beta / biotin-H3K9me3 peptide binding | Potency, µM (titrated, usually from 114 µM), inactives show at the top dose activity change, negative = inhibition, actives largely listed as inhibitors | actives 0.56% (n = 390,000) | AID 540317; also: nearly all actives have a fitted effect of over 70% in size
Target sequence (P83916 whole entry, looked up): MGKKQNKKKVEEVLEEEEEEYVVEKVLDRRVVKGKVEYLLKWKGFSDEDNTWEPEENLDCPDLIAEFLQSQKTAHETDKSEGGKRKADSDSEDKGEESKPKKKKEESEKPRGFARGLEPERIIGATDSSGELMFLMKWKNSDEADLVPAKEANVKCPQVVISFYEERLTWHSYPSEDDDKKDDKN
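Compound inhibition of the preformed complex between 50 nM HP1-beta and 50 nM biotinylated H3K9me3 peptide was read by AlphaScreen. Buffer was PBS pH 7.4 with 0.01% Tween-20. Incubations ran 30 min at room temperature, with 10 ug/mL donor/acceptor beads.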
* = called active by the depositor; ? = inconclusive; . = no result shown; [ ] = remark or other dose. Calls follow the shape of the dose curve; as a rule, active = well fitted curve in the direction sought with a large enough effect; inconclusive = small, poorly fitted or top-dose-only effect, or another doubt; inactive = no such curve, though single readings can be large; an effect the other way counts as inactive or inconclusive. Potency is read from the fitted curve at half-maximal effect.

SMILES	Sfp PPTase inh	L3MBTL1 inh	BAZ2B block	G9a block	JMJD2A Tudor inh	HP1b chromo inh
COc1cc(CN2CCN(C(=O)CC(C)C)CC2)cc(OC)c1OC	?	-9.3%	28.2µM*	?	6.31µM*	?
O=C(CN1C(=O)COc2ccc(S(=O)(=O)N3CCCCC3)cc21)NCc1ccc(Cl)cc1	1.8%	.	-12.9%	30.3%[59 µM]	-14.4%	71.3%
Cc1ccc(C(C)C)c(OCCSc2nc(-c3cccs3)nc3cc(=O)[nH]n23)c1	.	.	-3.2%	2.6%[59 µM]	-15.9%	11.1%
COc1ccccc1C1C=C(c2ccc(C)cc2)Nc2nnnn21 (stereo unspecified)	-10.6%	-0.9%	10.1%	?	-0.7%	52.8%
Cc1ccc(-c2csc(N(CCO)CCCn3c(C(F)(F)F)nc4cc(C(F)(F)F)ccc43)n2)cc1	-4.3%	-5.0%	?	25.1µM*	-35.5%	3.8%
O=C(N/N=C/c1ccc([N+](=O)[O-])o1)C(=O)Nc1ccc(C(=O)O)cc1	-10.8%	-16.8%	-1.9%	-8.5%	-0.3%	37.1%
CC1CCN(C2CC(=O)N(c3ccccc3)C2=O)CC1 (stereo unspecified)	-14.2%	0.2%	-21.5%	28.2µM*	-0.7%	61.7%
O=C(Cc1ccc(F)cc1)OCC(=O)c1cc2ccccc2o1	-12.0%	9.1%	45.3%	?	39.7%	74.0%
O=C(O)c1cc(-c2ccccc2)n[nH]1	-0.8%	-17.2%	7.5%	12.6%[59 µM]	-5.8%	50.2%
COc1ccc(-c2ccc(C3C4C=CCC(C)C4C(=O)N3Cc3ccccc3)c(F)c2)cc1C (stereo unspecified)	6.1%	.	.	.	-33.1%	27.3%
Cc1cccc(CNc2ncnc3ccc(-c4cccc(C#N)c4)cc23)c1	-14.2%	.	.	.	.	.
O=C(NC(=S)NNC(=O)c1ccccc1[N+](=O)[O-])c1ccc(Br)cc1	79.4µM*	7.8%	6.9%	8.91µM*	-25.5%	-15.3%
COc1ccc(-c2cc(=O)c3ccccc3o2)cc1OC	35.5µM*	.	.	.	.	.
Cc1cnc(CNc2nc(-c3ccc4c(c3)OCO4)nc3ccccc23)cn1	-15.8%	.	.	.	.	.
CCOc1ccc(C(=O)NCC(=O)N2CCCCCCC2)cc1	.	0.4%	-3.1%	10.7%[12.7 µM]	-24.1%	36.0%
CCN(C(=O)c1coc(=O)c2ccccc12)c1ccccc1C	.	.	-15.1%	-21.6%[59 µM]	-10.2%	34.4%
CCc1ccc(NS(=O)(=O)c2ccc3[nH]cc(C(=O)N4CCc5ccccc54)c(=O)c3c2)cc1	-8.4%	?	?	50.1µM*	?	?
CC(=O)c1cccc(NC(=S)NC(=O)c2cccc(C)c2)c1	-4.4%	-4.9%	-37.5%	25.1µM*	?	-14.4%
COC(=O)c1cccc(N2C(=O)c3ccccc3S2(=O)=O)c1	-1.7%	-9.1%	8.1%	56.2µM*	-7.9%	54.3%
COCCNC(=O)C1(S(=O)(=O)c2ccccc2)CC=CC1	9.8%	3.1%	5.3%	-7.8%	-13.6%	36.6%
O=S(=O)(Nc1ccncc1Cl)c1ccc2ccccc2c1	2.0%	-3.0%	-13.6%	44.7µM*	0.7%	50.2%
CN(C)c1ccc(CNC(=O)c2sc3ncccc3c2-n2cccc2)cc1	.	.	17.8µM*	22.4µM*	28.2µM*	?
CCN(C(=O)c1ccc(Cl)cc1[N+](=O)[O-])c1ccccc1C	13.3%	-21.5%	-37.6%	39.8µM*	-18.9%	23.9%
Cc1cccc(NC(=O)CSc2nc3c(c(=O)[nH]2)CN(Cc2ccc4c(c2)OCO4)CC3)c1C	.	.	-0.8%	-44.4%[59 µM]	0.0%	33.5%
CCOc1ccc(NC(=O)c2c3c(nc4ccccc24)CCC3)cc1	-25.8%	?	-5.2%	?	-9.0%	20.4%
SMILES	Sfp PPTase inh	L3MBTL1 inh	BAZ2B block	G9a block	JMJD2A Tudor inh	HP1b chromo inh
COc1cc(/C=C2\SC(=S)N(NC(=O)c3ccccc3OC)C2=O)ccc1O	174.6%	.	20µM*	15.8µM*	?	25.1µM*
COc1ccc(CC(CC(=O)O)C(=O)Nc2ccc(Cl)c(Cl)c2)cc1 (stereo unspecified)	14.8%	-0.2%	2.7%	5.6%	8.91µM*	1.5%
COc1ccc(-c2cc(C(=O)OCC(=O)N(C)C)c3ccccc3n2)cc1	-5.3%	22.3%	39.7%	-20.3%[12.7 µM]	-10.5%	57.8%
COc1ccc(C(=O)NNC(=O)COC(=O)c2sccc2C)cc1	.	-7.6%	1.0%	12.2%[2.33 µM]	?	29.5%
COc1ccc(-c2sc3ccc(OC)cc3c2C#CCCO)cc1	-23.2%	2.0%	0.4%	35.5µM*	-7.0%	45.8%
O=C(N/N=C/c1ccc(OC(=O)c2ccc([N+](=O)[O-])cc2)cc1)c1cccnc1	15.7%	.	-27.3%	20.7%	-23.3%	35.3%
Cc1cccc(C)c1N(CC(=O)NCc1ccc(F)cc1)C(=O)c1csnn1	11.1%	.	-18.4%	5.1%	10.3%	36.3%
O=C(O)Cn1cc(/C=N/NC(=O)c2cc3cc(Br)ccc3o2)c2ccccc21	-18.8%	.	50.1µM*	-35.1%	6.9%	43.0%
Cc1ccc(C23CC4CC(CC(NC(=O)NCCN(C)C)(C4)C2)C3)cc1	-10.9%	.	2.1%	?	2.6%	40.3%
CCOC(=O)N1CCN(C(=O)c2ccc3c(SCC(=O)O)c4c(nc3c2)CCCC4)CC1	14.0%	6.9%	-3.4%	39.8µM*	-16.7%	36.3%
Cc1ccc(S(=O)(=O)N/N=C\c2cn(CC(N)=O)c3ccccc23)cc1C	7.4%	.	?	79.4µM*	-17.9%	26.4%
COC1=C(Nc2ccccc2)C(=O)c2ccccc2C1=O	-13.2%	31.6µM*	14.1µM*	11.2µM*	14.1µM*	35.5µM*
CNC(=S)N(C)/N=C1/C(=O)N(Cc2c(Cl)cccc2Cl)c2ccccc21	.	-10.0%	25.1µM*	-19.7%[12.7 µM]	5.01µM*	-49.0%
c1ccc(N2CCN(Cc3ccsc3)CC2)nc1	-12.6%	2.6%	79.4µM*	14.1µM*	3.16µM*	?
C=C(C)CN=C1NN=C(c2cc(C)n(-c3ccc(C)cc3)c2C)CS1	-7.0%	-13.3%	-38.6%	-13.1%[59 µM]	-26.0%	-13.0%
O=C1CCCc2c1sc1nc3n(c(=O)c21)CCCCC3	-10.6%	.	-0.4%	-33.1%	-11.6%	60.3%
COc1cc(/C=C/C(=O)O)cc(S(=O)(=O)Nc2ccccc2Cl)c1OC	3.3%	14.4%	-0.8%	?	1.1%[57.1 µM]	37.3%
Oc1ccc(C2Nc3cccc4cccc(c34)N2)c(O)c1	-19.8%	-10.0%	?	44.7µM*	79.4µM*	17.8µM*
Cc1ccc(-c2nnc(SCC(=O)NC3CCCC3)n2N)cc1	.	0.6%	.	.	-11.6%	23.9%
CCC(=O)N1CCc2cc(S(=O)(=O)NC(CC(C)C)C(=O)Nc3ccc(CC)cc3)ccc21 (stereo unspecified)	.	.	.	6.1%[59 µM]	-1.0%	41.3%
COc1ccc(C2=CC(c3c(C)nn(-c4ccccc4)c3Cl)n3nnnc3N2)cc1OC (stereo unspecified)	-1.7%	-2.4%	-25.0%	44.7µM*	?	4.5%

Assay outcomes from PubChem BioAssay.
